From ChEMBL document CHEMBL4513216, “Probing the Open Global Health Chemical Diversity Library for Multistage-Active Starting Points for Next-Generation Antimalarials” (ACS Infect Dis, 2020)
Out of some 69,000 compounds screened, about 8,600 (12%) showed an effect of 50% or more. Only a selection was taken, and strong results are over-represented in it overall.

Each molecule was assayed on Plasmodium berghei (assay: Screen against P. berghei liver stage (PbLuc), transformed with Luciferase, at 10uM). Conditions: tested at 10 uM.
Format: functional, HepG2

Structure (SMILES) | INHIBITION
Cc1noc(CS(=O)(=O)CC(=O)NC(C)c2ccccc2)n1 (centres undefined) | 31.2%
CCN1CC(CN(C)Cc2nc(-c3cccc(Cl)c3)oc2C)CC1=O (centres undefined) | 29.8%
CCN1C(=O)C(C#N)=C(C)/C(=C/C2=Cc3ccccc3OC2)C1=O | 51.7%
COc1ccc(-c2ccoc2)cc1CNC1CCCC1 | 61.9%
CCCn1ccnc1CN1CCCC1c1cccc(-n2ccnc2)n1 (centres undefined) | 42.4%
O=C(NCc1cccs1)[C@H]1CC[C@@H]2[C@@H](CCN2C2CCC2)O1 | -4.88%
CCCN1CCC=C(C2c3nc[nH]c3CCN2C(=O)c2ccco2)C1 (centres undefined) | 25.1%
CC(=O)N(Cc1noc(C)n1)C1CCN(Cc2ccc(C#N)cc2)C1 (centres undefined) | 27.4%
O=C(C1CCCC1)N1CCCC(c2nc(O)cc(-c3ccncc3)n2)C1 (centres undefined) | 18.3%
CC(C)c1nccn1-c1cncc(C2CCCN(C3CCCC3)C2)n1 (centres undefined) | 41.2%
CC1(C)CNC(=O)c2nc(CCN3CCOCC3)[nH]c2C1 | -13%
N#Cc1ccc(OCCN2CCNC(=O)C2c2cccs2)cc1 (centres undefined) | 3.04%
NCCc1cc(N2CCOCC2)nc(NC2CC2)n1 | 18.25%
O=c1[nH]c2cn(-c3cccc(F)c3)c(=O)n2n1Cc1ccc(Cl)cc1 | 28.7%
COc1ccc(-c2noc(CN3CCc4cncnc4C3)n2)cc1 | 40.3%
O=C(Cc1cccs1)N1CCCCC1c1ccn2ccnc2n1 (centres undefined) | 26.3%
Cc1cccc(CN2CCc3nnc(Cn4cccc4)n3CC2)n1 | 23.5%
c1cc(-c2cnc(NC3CC3)nc2[C@@H]2CCCO2)ccn1 | 5.34%
CC(NC(=O)NCc1cccc(F)c1)(C(=O)O)c1ccco1 (centres undefined) | 4.52%
CCC(C)NC(=O)CCc1ccc(OCC(F)(F)F)c(OC)c1 (centres undefined) | 31.9%
COc1cccc(CN(C)C(=O)CN2CCN(c3nccn3C)CC2)c1 | -20.6%
Cc1cc2nc(-c3ccccc3)cc(NCC3CCS(=O)(=O)C3)n2n1 (centres undefined) | -24.6%
COC(=O)COn1c(OC)nc2ccccc2c1=O | 52.5%
O=C(NCC1CC1)[C@H]1C[C@@H]2CCN(Cc3nccs3)C[C@@H]2O1 | 25%
CC(C)C(=O)N1CCC12CCCN(C(=O)c1ccccc1)C2 (centres undefined) | 36.2%
COc1ncccc1C(=O)N1CCc2c(ncnc2N2CCOCC2)C1 | -102%
COCCNc1c(-c2ccc(C)cc2)c(=O)c1=O | 25.3%

Structure (SMILES) | INHIBITION
Cc1cc(NC(=O)N2CCCC2C(=O)NC2CC2)c2ncccc2c1 (centres undefined) | 22.6%
Cc1ccccc1CC(=O)N1CCOCC1c1c(C)n[nH]c1C (centres undefined) | 41.65%
Cc1cnn(C2CN(c3ncnc4[nH]ccc34)C2)c1 | 15%
O=C(NCCN1CCOC1=O)c1cc(-c2ccccc2)on1 | 30.2%
CO[C@H]1CN(C(=O)OC(C)(C)C)CC1NCc1cccn1C (some centres undefined) | 54.5%
Cc1csc(N2CCN(C(=O)C3(C#N)CCCCC3)CC2)n1 | 24.635%
CCc1ccccc1NC(=O)CCc1cnn(C)c1 | 34.2%
Cc1nc(NC(=O)OC(C)(C)C)sc1C#N | 53.4%
CCS(=O)(=O)c1ncc(CN2CCSCC2)n1CCc1ccccc1 | 58.9%
CNC(=O)c1cc2c(nc1N(C)C)CCN(c1ncc(F)cn1)CC2 | 50.3%
CNC(=O)c1nc(CC(=O)Nc2cccc(C(F)(F)F)c2)no1 | -2.61%
COCCNc1nnc(-c2ccc(C)nc2)s1 | -74.5%
CCOCCNc1nc(-c2ccncc2)nc2c1CCNCC2 | -86.4%
CCc1nc(CN(C)CC(c2cccs2)N2CCOCC2)no1 (centres undefined) | 36.4%
Cc1cc(C2CCCN(CCNS(=O)(=O)c3ccccc3)C2)n[nH]1 (centres undefined) | 11.9%
CCCn1nccc1NC(=O)CN1CCCC1Cn1cccn1 (centres undefined) | 12.3%
O=c1cnc2ccccc2n1CCCn1cccn1 | 44.5%
O=C(N1CCOCC1)[C@@]12CCO[C@@H]1CCN(C1CCCCC1)C2 | 0.542%
Cc1nnc(NC(=O)C(C)n2ncc(Br)c2C)s1 (centres undefined) | 50.2%
O=C(NC1CC1)C1CCCN(c2cccc(C(F)(F)F)n2)C1 (centres undefined) | -28.8%
O=C(N[C@@H]1CN(CCc2ccc(F)cc2)C[C@H]1O)c1cscn1 | 54.5%
Cc1ncc(CNC(C)(C)CO)c2cc(C(=O)c3ccc(Br)cc3)oc12 | 65.3%
COc1ccccc1CN1C(=O)O[C@@H]2CN(CC3CC3)C[C@@H]21 | -0.613%
COc1ccc(CNC(=O)c2ccoc2CN2CCNC(=O)C2)cc1 | 29.3%
CCc1cnc(CN(C)C(=O)NC2CCN(c3ccccc3)C2)s1 (centres undefined) | -53.7%
CC(=O)N(Cc1noc(C)n1)C1CCN(Cc2cccc(C#N)c2)C1 (centres undefined) | -18%
O=C(CSC1=NS(=O)(=O)c2cc(F)ccc2N1)c1ccccc1 | 10.2%
